Measurements taken from PubChem BioAssay (NCI).
This is part of a sample that, as a whole, favours compounds with a hit. Of some 83,000 tested, about 20% had one in any assay.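 Cell lines were cultured in 96-well plates, exposed to a single compound concentration, and assessed for percent growth 48 hours later.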 Calls of active or inactive are those of the source. How the source made its calls: active means growth percent below 10; inactive means the rest.

The compounds below were run on MDA-MB-231 breast (assay: NCI-60 one-dose screen, 48 h (100 = growth as untreated, 0 = no growth, -100 = all killed)). Details: 10 µM unless noted.
With `Cc1c2cnccc2c(C)c2c1c1cc(CO)ccc1n2C` the growth was -52.1% (active). `COc1cc(-c2nccc3[nH]c(-c4cccc5[nH]ccc45)nc23)cc(OC)c1OC` was tested, and the growth was 19.7% (inactive). `Clc1ccc(-c2nc(C(Cl)Cl)nc3cc(-c4ccccc4)nn23)cc1` was tested, and the growth was 36.9% (inactive). In the case of `CC1=Nc2cnc(Nc3ccc(N4CCCCC4)cc3)nc2Nc2ccccc21`, the growth is reported as 60.4% (inactive). `CN(C)c1ccc([C@@H](C(=O)Nc2cccc([N+](=O)[O-])c2)N(C(=O)c2cc3ccccc3[nH]2)c2cccc([N+](=O)[O-])c2)cc1` was tested, and the growth was 96.5% (inactive). In the case of `O=C(CSc1nnnn1-c1ccccc1)Nc1ccc(Oc2ccccc2)cc1`, the growth is reported as 94.2% (inactive). In the case of `COc1cc(/C=C/C(=O)c2cccc(-n3cc(-c4ccc(Cl)cc4)[nH]c3=O)c2)ccc1O`, the growth is reported as 86% (inactive). With `Oc1c(CN2CCC(N3CCOCC3)CC2)cc(Cc2cc(CN3CCC(N4CCOCC4)CC3)c(O)c3ncccc23)c2cccnc12` the growth was 8.58% (active). For `c1ccc2cc(Cn3cc(CSc4nc5ccccc5s4)nn3)ccc2c1`, the growth was 89.3% (inactive). In the case of `CN(C)Cc1cc(C(C)(C)C)cc(Br)c1O`, the growth is reported as 113% (inactive). For `CCN(CC)CCOc1ccc(/C(=C(\C)Cc2ccc(OC)cc2)c2ccc(OC(=O)NCc3ccccc3)cc2)cc1`, the growth was 76.3% (inactive). `C=C1C(=O)O[C@H]2[C@H]1CC/C(COC(=O)NCc1ccc(Cn3c(=O)sn(-c4ccc(I)cc4)c3=O)cc1)=C\CC[C@@]1(C)O[C@@H]21` was tested, and the growth was 73.5% (inactive). For `O=c1oc2ccccc2cc1-c1nn(-c2ccccc2)cc1-c1nn[nH]n1`, the growth was 94.7% (inactive). For `O=c1oc2c(cc1-c1ccccc1)c(=O)[nH]c1ccccc12`, the growth was 96.8% (inactive). In the case of `CC1=C(Cl)C(=O)c2cc(C)ccc2C1=O`, the growth is reported as 103% (inactive).
